Consider 40 sequences from the supplement of paper PMC6555819.

The test system of the first assay is RARb homodimer (NR concentration 270 nM). The experiment in a line: PBM binding z-score (relative to random genomic background probes); higher = stronger binding; sequences stand for … in GC…GCGATTGACAGCGTAGAATGAAGG
Put shortly:
(§1)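 Ligand-free nuclear receptor dimers were applied to custom Agilent 4×180K protein-binding microarrays whose double-stranded probes carried direct-repeat seeds, single-nucleotide variants, half-site ablations and random human genomic background sequences in 34-nt variable regions. Incubation lasted 1 h. Binding z-scores were computed against the random background probes from regression-normalized fluorescence.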
As to ACTATTAGTTGAGAAGAGGGCAACCGATAGGTTG, the PBM binding z-score is 1.43.

CGAACTAGGTCTGAACAGGACAGTGAAGGATGAT had a PBM binding z-score of 0.0456.

Consider CCGAGTAGGTTATGGGGCATTCCGGCAACGGTGA, for which the PBM binding z-score is 1.

Consider GCTCGGATGACAAGGTCAGAGCTTTGTCCGTAGA, for which the PBM binding z-score came to 2.57.

Sequence CGAACTAGGTCAAAGGTCAAAGTCGAGCCAACCA had a PBM binding z-score of 5.24.

Consider GCGACTGGTGCATCAGCAGGTTACCATAACTTAA, for which the PBM binding z-score stood at 0.107.

For TCTAGTTGGTCACGGAGGTCACACACGACGGGTA, the PBM binding z-score came out at 4.44.

In turn, GTTGCTAGGTCAGGTTGGTCAGCTAACGGGTACG displayed a PBM binding z-score of 3.23.

Regarding TCGTGTAGATCAGCAGGTTAAGAAAGCTGGCCAA, the PBM binding z-score was -0.0746.

Sequence GCTGGCAGGCCATTTGGGTCACTCAATGACGGGC had a PBM binding z-score of 1.88.

TGAATCAGGTTATAAGATCAGGGAACGTTGCAAA yielded a PBM binding z-score of -0.228.

Take AGCATGAGGTTATACGTAGATCAGGGAAGAAAGT: the PBM binding z-score was determined as 0.998.

With CCTAGCAGGCCAATTTGGGTCACTCAAGGCTTGA, the PBM binding z-score came to 2.08.

GATACAGGGTCAAGACCAGAGTACGCGTATTGAT came in with a PBM binding z-score of 3.07.

TCTCGGAGGACACGAAGGACAGAGCTTTCCAGAG showed a PBM binding z-score of 0.867.

In the case of CCGACTGGGCCACGAAAGGTCATTGATTCAGTGA, the PBM binding z-score amounted to 4.83.

ATCGAAAGGTCGAAGGTTAGTATACCCACCCGAA: the PBM binding z-score is 2.72.

TGAATGACGTTATAAGATCAGGGAACGTTGCAAA had a PBM binding z-score of -0.513.

AGAATGAGGCTACCAAAGATCAGGGAAACGCTTG showed a PBM binding z-score of -0.364.

In turn, CAAACTAGGTCAAGGTCATAGTCGGTTTGTGCCA came in with a PBM binding z-score of 4.91.

TCACGGAGGACACGAAAGGTCAGAGCTCGACATC: the PBM binding z-score is 4.82.

As for ACTAGCAGGCCAGGTTTGGGTCACTCAAACAAAG, the PBM binding z-score was determined as 1.92.

Sequence TAGCCTAGGTCATGGGCCAGTAGACCACGCGAAC gave a PBM binding z-score of 3.01.

In the case of CCCTACGGGTCACTGACAGGTTATAGCATTTGGA, the PBM binding z-score amounted to 3.42.

With GATACAGGGTCAACGCCAGAGTACGCGTATTGAT, the PBM binding z-score turned out to be 3.62.

Sequence ACAGACAGGTGACGAAGGTAACTCAGGCTATCAT came in with a PBM binding z-score of 0.451.

In the case of TCAGACAGGTGGAGGTAACTCAGGTACGCAGTCG, the PBM binding z-score stood at 0.41.

Regarding TCTATTAGTTGATTAGGGCAGCCGAAACAGCGGA, the PBM binding z-score came out at 0.418.

GCTAGCAGGCCATTTGGGACACTCAATGACGGGC: the PBM binding z-score was -0.366.

In the case of TAGCCTAGGTCATGCAGGCCAGTATAGTGTCGGC, the PBM binding z-score is 2.76.

Take TCTTGTAGATCAAGCAGGTTAATAAAGCCTGAGT: the PBM binding z-score was -0.223.

As for CTCCAAAGGTCGTGCTCAGGTGAGTATACCAAAC, the PBM binding z-score is 2.74.

In turn, GCTGCTAGGTCCACTGATGGTCAGCTAAAGCTCG gave a PBM binding z-score of 0.602.

On to ATATGTAGCTTATCGGGTCATTCAGTTTGCGCAT, for which the PBM binding z-score turned out to be 2.24.

Take CCTCGGAGGACAGTAGGTCAGAGCTGTCCGCTTT: the PBM binding z-score turned out to be 2.39.

AGAATGAGGTTATAAAGATCAGGGAATTGCGGTC yielded a PBM binding z-score of 0.868.

GCTTGTAGATTAAGGTTAAGAAAGACTAAGCTAA returned a PBM binding z-score of 0.241.

Sequence CGTCAAAGTTCAATGTAACGTAACAGAAAGCAGC yielded a PBM binding z-score of 3.56.

TCTATTAGTTGATAAGGGCAACCGAAACAGCGGA: the PBM binding z-score turned out to be 1.39.

For the sequence GCTAGTTGGTCAGTAAAAGGTCACAGACCGGTCG, the PBM binding z-score was found to be 5.24.

Another assay concerns RARg:RXRa (NR concentration 270 nM, RXRa partner concentration 90 nM). Described as above. The method in brief: as §1
Regarding ACTATTAGTTGAGAAGAGGGCAACCGATAGGTTG, the PBM binding z-score came out at 0.92.

With CGAACTAGGTCTGAACAGGACAGTGAAGGATGAT, the PBM binding z-score is 0.195.

CCGAGTAGGTTATGGGGCATTCCGGCAACGGTGA yielded a PBM binding z-score of 0.266.

Consider GCTCGGATGACAAGGTCAGAGCTTTGTCCGTAGA, for which the PBM binding z-score was determined as 2.42.

CGAACTAGGTCAAAGGTCAAAGTCGAGCCAACCA displayed a PBM binding z-score of 8.9.

With GCGACTGGTGCATCAGCAGGTTACCATAACTTAA, the PBM binding z-score is -0.0711.

With TCTAGTTGGTCACGGAGGTCACACACGACGGGTA, the PBM binding z-score was 4.66.

GTTGCTAGGTCAGGTTGGTCAGCTAACGGGTACG came in with a PBM binding z-score of 2.74.

TCGTGTAGATCAGCAGGTTAAGAAAGCTGGCCAA displayed a PBM binding z-score of -0.298.

Sequence GCTGGCAGGCCATTTGGGTCACTCAATGACGGGC returned a PBM binding z-score of 0.91.

With TGAATCAGGTTATAAGATCAGGGAACGTTGCAAA, the PBM binding z-score amounted to 0.24.

In turn, AGCATGAGGTTATACGTAGATCAGGGAAGAAAGT registered a PBM binding z-score of 1.64.

Sequence CCTAGCAGGCCAATTTGGGTCACTCAAGGCTTGA had a PBM binding z-score of 0.9.

GATACAGGGTCAAGACCAGAGTACGCGTATTGAT: the PBM binding z-score was found to be 4.94.

For the sequence TCTCGGAGGACACGAAGGACAGAGCTTTCCAGAG, the PBM binding z-score came to 0.776.

Take CCGACTGGGCCACGAAAGGTCATTGATTCAGTGA: the PBM binding z-score was found to be 4.59.

In turn, ATCGAAAGGTCGAAGGTTAGTATACCCACCCGAA yielded a PBM binding z-score of 4.38.

Regarding TGAATGACGTTATAAGATCAGGGAACGTTGCAAA, the PBM binding z-score is 0.43.

Sequence AGAATGAGGCTACCAAAGATCAGGGAAACGCTTG yielded a PBM binding z-score of 0.21.

On to CAAACTAGGTCAAGGTCATAGTCGGTTTGTGCCA, for which the PBM binding z-score worked out at 5.78.

The sequence TCACGGAGGACACGAAAGGTCAGAGCTCGACATC showed a PBM binding z-score of 4.96.

In the case of ACTAGCAGGCCAGGTTTGGGTCACTCAAACAAAG, the PBM binding z-score was 1.47.

For TAGCCTAGGTCATGGGCCAGTAGACCACGCGAAC, the PBM binding z-score was determined as 4.29.

The sequence CCCTACGGGTCACTGACAGGTTATAGCATTTGGA came in with a PBM binding z-score of 5.77.

In turn, GATACAGGGTCAACGCCAGAGTACGCGTATTGAT showed a PBM binding z-score of 5.79.

As for ACAGACAGGTGACGAAGGTAACTCAGGCTATCAT, the PBM binding z-score is 0.549.

TCAGACAGGTGGAGGTAACTCAGGTACGCAGTCG: the PBM binding z-score was -0.00603.

Regarding TCTATTAGTTGATTAGGGCAGCCGAAACAGCGGA, the PBM binding z-score was found to be 0.585.

With GCTAGCAGGCCATTTGGGACACTCAATGACGGGC, the PBM binding z-score was -0.267.

Take TAGCCTAGGTCATGCAGGCCAGTATAGTGTCGGC: the PBM binding z-score turned out to be 4.

Take TCTTGTAGATCAAGCAGGTTAATAAAGCCTGAGT: the PBM binding z-score is -0.313.

CTCCAAAGGTCGTGCTCAGGTGAGTATACCAAAC returned a PBM binding z-score of 5.41.

With GCTGCTAGGTCCACTGATGGTCAGCTAAAGCTCG, the PBM binding z-score was -0.251.

As for ATATGTAGCTTATCGGGTCATTCAGTTTGCGCAT, the PBM binding z-score came out at 1.85.

For the sequence CCTCGGAGGACAGTAGGTCAGAGCTGTCCGCTTT, the PBM binding z-score was 2.09.

In turn, AGAATGAGGTTATAAAGATCAGGGAATTGCGGTC showed a PBM binding z-score of 1.15.

As to GCTTGTAGATTAAGGTTAAGAAAGACTAAGCTAA, the PBM binding z-score was found to be 0.49.

CGTCAAAGTTCAATGTAACGTAACAGAAAGCAGC had a PBM binding z-score of 4.82.

TCTATTAGTTGATAAGGGCAACCGAAACAGCGGA returned a PBM binding z-score of 0.857.

The sequence GCTAGTTGGTCAGTAAAAGGTCACAGACCGGTCG had a PBM binding z-score of 5.64.
